Compounds without any hit were thinned out: in the full panel of roughly 79,000, 15% have a hit. Values without a mark were called inactive. Calls of active or inactive are those of the source. Cut-off read from the data, not from the text of the source: active = growth inhibition above about 70%; inactive = the rest.
How the values were obtained:
[1] = NCI Yeast Anticancer Drug Screen. Data for the rad50 strain (AID 155);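 note: 0% = growth of vehicle-only cultures of the same strain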; settings: S. cerevisiae rad50 strain growth inhibition, hits give high values; at 50.0 µM unless noted
Procedure, shortened: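 A DNA repair-deficient yeast mutant serves as the test organism; compound-induced growth inhibition is calculated against vehicle-treated cells.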

[2] = NCI Yeast Anticancer Drug Screen. Data for the mec2-1 strain (AID 157); settings: S. cerevisiae mec2-1 strain, hits give high values; at 50.0 µM unless noted
Procedure, shortened: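 Vehicle-treated cultures served as reference for growth inhibition of compound-exposed mec2-1 yeast.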

[3] = NCI Yeast Anticancer Drug Screen. Data for the sgs1 mgt1 strain (AID 161);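 note: 0% = growth of cultures given vehicle only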; settings: S. cerevisiae sgs1 mgt1 strain, hits give high values; at 50.0 µM unless noted
Procedure, shortened: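 Test agents were incubated with a DNA-repair-mutant yeast strain. Growth was then read and compared against vehicle-treated controls.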

[4] = NCI Yeast Anticancer Drug Screen. Data for the cln2 rad14 strain (AID 165);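 note: 0% = growth equal to vehicle treated cultures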; settings: S. cerevisiae cln2 rad14 strain, hits give high values; at 50.0 µM unless noted
Procedure, shortened: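 Each compound was tested on cln2 rad14 yeast. Inhibition of growth was calculated against vehicle-exposed controls.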

[5] = NCI Yeast Anticancer Drug Screen. Data for the bub3 strain (AID 167); settings: S. cerevisiae bub3 mutant strain, hits give high values; at 50.0 µM unless noted
Procedure, shortened: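 Inhibition values come from growth of compound-treated mutant yeast normalised to vehicle-treated controls.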

[6] = NCI Yeast Anticancer Drug Screen. Data for the mlh1 rad18 strain (AID 175); settings: S. cerevisiae mlh1 rad18 strain growth inhibition, hits give high values; at 50.0 µM unless noted
Procedure, shortened: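 Vehicle-treated cultures served as the reference for growth inhibition in a yeast strain carrying DNA damage repair alterations exposed to each compound.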

SMILES | growth inhibition [1] | growth inhibition [2] | growth inhibition [3] | growth inhibition [4] | growth inhibition [5] | growth inhibition [6]
COc1ccc(/C(C)=C\C(=O)O)c(O)c1OC | 5.9% | 6.85% | -4.65% | 3.55% | 22.1% | 7.8%
OCCC1CCCCN1 (stereo not given) | 9.25% | -8.4% | -20.4% | -18.4% | -0.75% | 54.5%
CC(=O)OCC(OC(C)=O)C(OC(C)=O)C(/C=N/N(C(C)=O)S(=O)(=O)c1ccc(/C=C2\NC(=O)NC2=O)cc1)OC(C)=O (stereo not given) | -42.5% | -23.6% | -34.6% | -2.45% | -18.9% | -25.6%
CN(C)C[C@@H]1C2C=CC(C2)[C@@H]1CO (stereo not given in full) | -6.5% | 4.55% | -0.9% | 4.95% | 2.25% | -10.6%
COc1cc(N=Nc2c(N)nc(N)[nH]c2=O)c(OC)cc1Cl | -8.45% | 3.65% | -8% | 5.05% | 1.35% | 3%
O=C1C(O)=C(O)C(Br)=C/C1=C(/c1ccccc1S(=O)(=O)O)c1cc(Br)c(O)c(O)c1O | 9.65% | 6.9% | 15.5% | 1.8% | -0.2% | 18.4%
Cc1ccc(S(=O)(=O)N2CCC(CCl)N(S(=O)(=O)c3ccc(C)cc3)CC2CCl)cc1 (stereo not given) | 18.1% | 3.6% | 0.95% | -9.05% | 3.45% | 7.8%
COc1ccccc1-n1c(=O)c(N=Nc2ccc(C)cc2)c(O)n(-c2ccccc2C)c1=S | -34.8% | -10.5% | -17.9% | -44.1% | 0% | -37.5%
O=C1c2ccc3c4ccccc4n(-c4ccccc4)c3c2C(=O)N1c1ccc(Cl)cc1 | -11.8% | -2.95% | -26.2% | 24.9% | -18.4% | -7.05%
COc1ccc(CCn2c(=O)c3ccccc3n(C)c2=O)cc1 | 17.9% | -4.2% | 13.2% | 34.2% | 41.6% | 0.8%
COc1cc(C(=O)N2CCOC23CCN(Cc2ccccc2)CC3)cc(OC)c1OC | -1.5% | -30.6% | -7.8% | 13.2% | -6.9% | 2.7%
CC(C)(C)NCCS | -17.1% | -34.9% | -32.4% | 2.95% | -19.9% | -12.8%
COC1OC(COC(c2ccccc2)(c2ccccc2)c2ccccc2)C(O)C(O)C1O (stereo not given) | 40.7% | 47% | 42.6% | 84.5% (active) | 38% | 41.1%
C/C(=N\NC(=O)Nc1ccc(N=Nc2ccccc2)cc1)c1ccncc1 | 17.4% | 10.5% | 19.1% | 1.5% | 14.3% | 10.7%
C/C(=N/N)c1ccc2[nH]c3c(C)cc([N+](=O)[O-])c(C)c3c2c1 | 16.9% | -6.9% | -22.9% | 13.7% | 3.65% | 6.35%
Cc1ccccc1S(N)(=O)=O | -17.7% | -28.1% | -22.6% | -42.2% | -6.95% | 3.25%
CN(C)CCC(=O)C(=Cc1ccc(Cl)c(Cl)c1)C(=O)CCN(C)C | 93.2% (active) | 97.7% (active) | 95% (active) | 79.8% (active) | 97.8% (active) | 98% (active)
CCOC(=O)c1ccc(N=C2S/C(=C\C(=S)Nc3ccccc3)N(c3ccccc3)C2=Nc2ccc(C(=O)OCC)cc2)cc1 | 14.3% | 4.85% | 12.4% | 13.6% | 19.2% | 12.4%
CCOC(Nc1cc(Cl)cc(Cl)c1)C(=O)c1ccccc1 (stereo not given) | -1.9% | -0.7% | -9.8% | -3.05% | 4.05% | -5.65%
C[N+]1(Cc2ccco2)CCCCC1 | -12.6% | 9.65% | 0.15% | -14.4% | 9% | -6.85%

SMILES | growth inhibition [1] | growth inhibition [2] | growth inhibition [3] | growth inhibition [4] | growth inhibition [5] | growth inhibition [6]
Cc1cc2cccc(Cl)c2nc1C(=O)c1ccccc1 | -9.3% | -12.3% | -9.3% | 22.4% | -7.4% | -12.6%
C/C(=N\Nc1nc2ccccc2s1)c1ccc2c(c1)Sc1ccccc1O2 | 42.9% | 7.7% | 11.9% | 21.8% | -1.8% | 15.9%
O=C1CN(Cc2cccc(Cl)c2)CC(=O)N2Cc3ccccc3CN12 | 34.4% | -1% | 14.2% | -10.8% | 8.9% | -11.5%
O=C(OC(c1ccccc1)C(c1ccccc1)N1CCOCC1)c1ccc([N+](=O)[O-])cc1 (stereo not given) | 54.8% | 8.3% | 55.4% | -4.9% | 17.1% | 54.6%
CC1=CC(=O)[C@@H](O)[C@@]2(C)C1C[C@H]1OC(=O)[C@H](C/C=C(/C)C(C)C)[C@H]3C(C)C(O)C4(O)OC[C@@]31C42 (stereo not given in full) | 76.8% (active) | 77.9% (active) | 72% (active) | 81.7% (active) | 80% (active) | 76.5% (active)
CSc1nc(C)cc(Nc2ccc(O)c(CN3CCCCC3)c2)n1 | 19.4% | -20.3% | -27.3% | 10.4% | -32.6% | 2.6%
Nc1c(Br)cc(Br)cc1C(=O)O | 23.9% | -14.1% | 42.2% | 17.1% | -6.95% | 5.7%
CCOC(=N)n1c(=O)n(C2=NCCN2)c2ccccc21 | 0.45% | 0.35% | -48.5% | 1.95% | 22.2% | -43.8%
CC(=O)N(C)c1ccccc1 | -19.2% | -20.9% | -16.4% | -40.5% | -8.45% | -7.55%
Cc1cccc(NC(=O)Nc2ccccc2Cl)n1 | 23.5% | -3.6% | 24.4% | 25.7% | 13.2% | 16.6%
CCOC(OCC)c1cc(=O)[nH]c(NC(C)=O)n1 | -1.15% | 0.05% | 10% | -11.9% | -1.25% | 5.4%
COC1=Nc2ccccc2N2CCN=C12 | 4.55% | -23.6% | -8.7% | -1.35% | -8.75% | -12.8%
COc1cc(C(=O)c2cc3c(cc2C(=O)O)OCO3)cc(OC)c1OC | -7.6% | 0.85% | 2.9% | -30.6% | 8.5% | -2.05%
OCC1COCO1 (stereo not given) | 0.35% | -4.1% | -8.75% | -1.65% | -6.5% | 9.2%
COc1ccccc1C1OC(N)=C(O)C1=O (stereo not given) | -14.4% | -5.15% | 7.3% | -15.3% | -2.5% | 13.9%
CC1(C)C=C(C(c2cccc([N+](=O)[O-])c2)N2CCCCC2)C(=O)c2ccccc21 (stereo not given) | -26.9% | -10.7% | -13.2% | -40.9% | -0.9% | -13.3%
O=[N+]([O-])c1ccc(Sc2ncnc3c2ncn3C2OC(CO)C(O)C2O)c2nonc12 (stereo not given) | 3.05% | -12.4% | -2.4% | 16.1% | -2.95% | 33.2%
CCCC(=O)OCC1OC(n2cc(F)c(=O)[nH]c2=O)CC1OC(=O)CCC (stereo not given) | 4.1% | 7.9% | 13.9% | -4.3% | -13.9% | 10.2%
N#CC1C(c2ccc(Cl)cc2)C(C(N)=O)C(=O)NC1(O)c1ccccc1 (stereo not given) | -1.45% | -5.4% | 8.45% | 8.95% | 4.15% | 15.6%
Oc1cc(O)c2c(c1)OC(c1ccc(O)c(O)c1)C(O)C2O (stereo not given) | 20.2% | 6.6% | 14.3% | -3.55% | 21.2% | 30.9%
